Results on 39 compounds are retold here after PubChem BioAssay.

A number with no mark means an inactive call. Active and inactive are the calls of the source. No stated cut-off is given here; in the data, active means fold change permeability below about 0.7 or above about 1.3; inactive means in between.

This experiment is described as follows: modulators of brain endothelial barrier permeability, primary screen, cell-based, FITC-avidin fluorescence, HTS (AID 1963498). Further: test concentration not given here. The following applies: actives lie on both sides.
As to `CC(C)(CO)Cc1cc(C(C)(C)C)c(O)c(C(C)(C)C)c1`, the fold change permeability was 1.1. In the case of `CC(/C=C/c1cccc(Oc2ccc(F)cc2)c1)N(O)C(N)=O` (centres undefined) it was 1.1.

Consider `c1ccc(-c2ccccn2)nc1`, for which the fold change permeability was 1. In the case of `Clc1ccc2c(c1)C(N1CCNCC1)=Nc1ccccc1O2` it was 1.2; in that of `O=c1c(O)c(-c2ccc(O)c(O)c2)oc2cc(O)cc(O)c12`, 0.9; in that of `O=C(O)Cc1ccc(O)c(O)c1`, 1. Turning to `O=C(O)[C@H](CC(=O)N1C[C@H]2CCCC[C@H]2C1)Cc1ccccc1`, the fold change permeability was 1.2. In the case of `C[C@H](O)C(=O)C1=Nc2c(nc(N)[nH]c2=O)NC1` it was 0.7 (active). Then `COCc1nc2c([nH]1)c(=O)n(C)c(=O)n2CC(C)C`, with 0.8. In the case of `CN(C)[C@@H]1C(=O)C(C(N)=O)=C(O)[C@@]2(O)C(=O)C3=C(O)c4c(O)ccc(Cl)c4[C@@H](O)[C@H]3C[C@@H]12` it was 1; in that of `Cc1nc2c(OCc3ccccc3)cccn2c1CC#N`, 0.9. On to `Cc1nc2ccccn2c(=O)c1CCN1CCC(C(=O)c2ccc(F)cc2)CC1`, for which the fold change permeability was 1.1.

With `Cn1c(=O)[nH]c2ncn(C)c2c1=O`, the fold change permeability is 1.1. Then `COC(=O)C1=CO[C@@H](O)[C@@H]2C(CO)=CC[C@H]12`, with 1.1 (active).

Consider `CCCN[C@H]1CCc2nc(N)sc2C1`, for which the fold change permeability was 1.1.

On to `C[C@]12CC[C@@H]3c4ccc(O)cc4CC[C@H]3[C@@H]1CC[C@@H]2O`, for which the fold change permeability was 1. Then `NC(=O)c1cc[n+](CC2=C(C(=O)O)N3C(=O)[C@@H](NC(=O)[C@@H](c4ccccc4)S(=O)(=O)[O-])[C@H]3SC2)cc1`, with 0.8.

In the case of `CCN(CC)CCOC(=O)c1cc(Cl)c(N)cc1OC`, the fold change permeability was 1.1. Take `OCCN1CCN(CCCN2c3ccccc3Sc3ccc(C(F)(F)F)cc32)CC1`: the fold change permeability is 1.4 (active). Then `Cc1ccc(-n2sc(=O)n(Cc3ccc(F)cc3)c2=O)cc1`, with 1.1; and `NC1(C(=O)O)CC1`, with 0.9. Then `N=c1nc(N2CCCCC2)cc(N)n1O`, with 0.9; and `O=S(=O)(c1cccc2c(I)cccc12)N1CCCNCC1`, with 0.9; and `COc1ccccc1CNCCCCCCNCCCCCCCCNCCCCCCNCc1ccccc1OC`, with 0.8.

As for `C[N+](C)(C)CCCCCC[N+](C)(C)C`, the fold change permeability was 1. Then `CC(N)(C(=O)O)c1ccc(C(=O)O)cc1` (centres undefined), with 0.9. In the case of `N[C@H](C(=O)O)[C@H](Cc1ccccc1)C(=O)O` it was 1.2; in that of `C[C@H](NC[C@H](O)CP(=O)(O)Cc1ccccc1)c1ccc(Cl)c(Cl)c1`, 1.1. For the compound `N[C@@H](Cc1ccc(O)c(I)c1)C(=O)O`, the fold change permeability was 1.9 (active). `O=c1[nH]cnc2[nH]ncc12`: the fold change permeability was 1.

In the case of `NC12CC3CC(CC(C3)C1)C2`, the fold change permeability is 0.9. Then `CS(=O)(=O)Nc1ccc([N+](=O)[O-])cc1Oc1ccccc1`, with 0.8; and `NCCCCCC(=O)O`, with 1.1; and `C=CCc1ccccc1OCC(O)CNC(C)C` (centres undefined), with 1.2. In the case of `Nc1nc(OCc2ccccc2)c2[nH]cnc2n1`, the fold change permeability is 1. In the case of `c1ccc([C@H]2CN3CCSC3=N2)cc1` it was 1.5 (active); in that of `N[C@@H](Cc1cc(CP(=O)(O)O)cc(-c2ccccc2Cl)c1)C(=O)O`, 0.9.

For `CN(C)CCC=C1c2ccccc2CCc2ccccc21`, the fold change permeability is 1.1. As to `Nc1ncnc2c1nc(Br)n2C1OC2COP(=O)(O)O[C@@H]2C1O` (some centres undefined), the fold change permeability was 1.
